Activity calls are given as the source filed them. Rule for the calls: active = hit-call score of the fitted dose curve at least 0.9, where 1 is the maximum; inactive = score below 0.9.
Tests used:
[1] = target: Paired box protein Pax-6 (Homo sapiens) (UniProt P26367); experiment: ATG_Pax6_CIS: Attagene CIS-FACTORIAL HepG2 Assay for human Paired Box 6 (PAX6) (AID 2282956); details: HepG2 CIS-FACTORIAL PAX6 reporter transcription, RNA readout; actives raise or lower the signal
Outline: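 Fluorescent RT-PCR products separated by capillary electrophoresis report PAX6-linked promoter mRNA in HepG2 cells 24 h post-dose. Curves fitted bidirectionally, DMSO as negative control.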

[2] = ATG_PXRE_CIS: Attagene CIS-FACTORIAL HepG2 Assay for human Pregnane X Receptor Element (PXRE) (AID 2282957); details: HepG2 Attagene CIS-FACTORIAL PXRE reporter, mRNA; actives raise or lower the signal
Outline: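 Fluorescent capillary electrophoresis of amplified reporter cDNA gave the signal, collected 24 h after dosing HepG2 cells that held transfected cis-element reporter constructs.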

[3] = ATG_PPRE_CIS: Attagene CIS-FACTORIAL HepG2 Assay for human Peroxisome Proliferator-activated Response Element (PPRE) (AID 2282958); details: HepG2 PPRE cis-element reporter, Attagene transcription factor profiling; actives raise or lower the signal
Outline: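 PPRE activity in HepG2: transient cis-reporter transfection, 24 h compound incubation, reporter mRNA by RT-PCR and CE fluorescence; gain/loss fitted against DMSO.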

[4] = ATG_RORE_CIS: Attagene CIS-FACTORIAL HepG2 Assay for human RAR-related Orphan Receptor Element (RORE) (AID 2282959); details: HepG2 Attagene cis-factorial RORE reporter, mRNA; actives raise or lower the signal
Outline: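 A 24-hour exposure of transfected HepG2 hepatoma cells precedes RNA isolation and reporter RT-PCR. Labeled products are digested with HpaI and resolved by capillary electrophoresis, with gain or loss of signal scored relative to DMSO.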

[5] = ATG_Sox_CIS: Attagene CIS-FACTORIAL HepG2 Assay for human SRY-box transcription factor (SOX) (AID 2282960); details: HepG2 Attagene cis-factorial SOX reporter, mRNA; actives raise or lower the signal
Outline: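 HepG2, cis reporter units, 24 h exposure. Reporter mRNA: RT-PCR → FAM labelling → HpaI → CE fluorescence. Bidirectional fit vs DMSO.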

[6] = target: Transcription factor Sp1 (Homo sapiens) (UniProt P08047); experiment: ATG_Sp1_CIS: Attagene CIS-FACTORIAL HepG2 Assay for human Specificity Protein 1 (Sp1) (AID 2282961); details: HepG2 Sp1 cis-reporter transcription, actives raise or lower the signal
Chain of Transcription factor Sp1 (Homo sapiens) (P08047 whole entry, looked up, the tested form may be a part): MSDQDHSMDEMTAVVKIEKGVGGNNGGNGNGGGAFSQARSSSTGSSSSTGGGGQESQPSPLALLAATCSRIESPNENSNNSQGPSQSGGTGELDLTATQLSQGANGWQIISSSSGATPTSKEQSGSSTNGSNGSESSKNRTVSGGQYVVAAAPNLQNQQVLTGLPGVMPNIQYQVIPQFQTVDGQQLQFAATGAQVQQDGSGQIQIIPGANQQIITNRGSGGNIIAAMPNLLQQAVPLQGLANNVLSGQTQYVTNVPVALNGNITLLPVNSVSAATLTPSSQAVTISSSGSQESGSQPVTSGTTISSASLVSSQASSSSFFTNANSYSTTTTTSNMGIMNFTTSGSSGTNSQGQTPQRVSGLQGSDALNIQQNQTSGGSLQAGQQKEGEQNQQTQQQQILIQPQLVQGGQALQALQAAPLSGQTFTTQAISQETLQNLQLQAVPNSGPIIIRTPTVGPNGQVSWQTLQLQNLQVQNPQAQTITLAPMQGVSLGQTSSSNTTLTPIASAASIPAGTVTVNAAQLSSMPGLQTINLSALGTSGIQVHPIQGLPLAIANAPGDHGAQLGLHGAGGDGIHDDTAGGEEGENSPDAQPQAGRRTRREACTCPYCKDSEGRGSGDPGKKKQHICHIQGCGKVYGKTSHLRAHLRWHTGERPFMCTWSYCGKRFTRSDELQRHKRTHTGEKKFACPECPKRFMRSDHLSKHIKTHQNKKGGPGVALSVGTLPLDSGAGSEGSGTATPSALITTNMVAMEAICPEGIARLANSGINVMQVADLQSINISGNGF
Outline: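 Liver-derived HepG2 cells, cis-element reporter library, 24 h treatment; RNA isolated, cDNA amplified with reporter-specific primers, FAM-labeled fragments sized on capillary analyzer. DMSO baseline, bidirectional curve fit.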

[7] = ATG_SREBP_CIS: Attagene CIS-FACTORIAL HepG2 Assay for human Sterol Regulatory Element Binding (SREBP) (AID 2282962); details: HepG2 Attagene cis-factorial SREBP reporter, mRNA; actives raise or lower the signal
Outline: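 Endogenous factor activity is measured in HepG2 through multiplexed reporter units under cis-element control. Following a 24 h incubation, reporter transcripts are reverse-transcribed, PCR-amplified and sized by capillary electrophoresis; activity is fitted in both directions relative to DMSO.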

[8] = target: Signal transducer and activator of transcription 3 (Homo sapiens) (UniProt P40763); experiment: ATG_STAT3_CIS: Attagene CIS-FACTORIAL HepG2 Assay for human Signal Transducer and Activator of Transcription 3 (STAT3) (AID 2282963); details: HepG2, Attagene cis-factorial STAT3 reporter transcription; actives raise or lower the signal
Chain of Signal transducer and activator of transcription 3 (Homo sapiens) (P40763 whole entry, looked up): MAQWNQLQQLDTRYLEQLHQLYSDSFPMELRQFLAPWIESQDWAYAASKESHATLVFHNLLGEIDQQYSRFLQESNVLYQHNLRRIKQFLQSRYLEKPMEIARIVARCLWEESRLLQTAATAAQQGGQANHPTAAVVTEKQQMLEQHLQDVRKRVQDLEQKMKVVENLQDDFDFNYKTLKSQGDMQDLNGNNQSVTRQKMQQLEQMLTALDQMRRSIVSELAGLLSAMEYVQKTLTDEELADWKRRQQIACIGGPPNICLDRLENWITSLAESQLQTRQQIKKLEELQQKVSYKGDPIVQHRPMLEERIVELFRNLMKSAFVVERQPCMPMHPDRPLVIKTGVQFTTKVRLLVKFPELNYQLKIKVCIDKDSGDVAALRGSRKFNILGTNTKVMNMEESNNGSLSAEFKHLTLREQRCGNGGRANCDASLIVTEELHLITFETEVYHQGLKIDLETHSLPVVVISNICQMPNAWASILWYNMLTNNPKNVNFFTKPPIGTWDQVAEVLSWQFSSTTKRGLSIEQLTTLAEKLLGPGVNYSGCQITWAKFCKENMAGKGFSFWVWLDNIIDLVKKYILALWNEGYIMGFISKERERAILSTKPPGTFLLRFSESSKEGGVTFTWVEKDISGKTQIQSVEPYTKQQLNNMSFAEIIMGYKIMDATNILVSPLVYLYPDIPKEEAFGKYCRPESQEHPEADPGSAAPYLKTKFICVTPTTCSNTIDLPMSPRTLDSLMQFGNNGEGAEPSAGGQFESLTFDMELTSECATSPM
Outline: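 Readout is reporter transcript quantified by RT-PCR and capillary electrophoresis, with 6-FAM primer extension and HpaI digestion. Total RNA is taken 24 h after dosing transiently transfected HepG2 carrying cis-regulated reporter units. Bidirectional fit against DMSO.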

[9] = ATG_TA_CIS: Attagene CIS-FACTORIAL HepG2 Assay for human TA Basal Promoter (AID 2282964); details: HepG2 Attagene CIS-factorial TA basal promoter reporter; actives raise or lower the signal
Outline: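 Transient MRTU transfection of HepG2 preceded 24 h compound exposure. Reporter mRNA levels were then read by RT-PCR with capillary electrophoresis, and this background-control endpoint was fitted bidirectionally to DMSO.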

[10] = ATG_TCF_b_cat_CIS: Attagene CIS-FACTORIAL HepG2 Assay for human T-Cell-Factor with beta-catenin (TCF/b-cat) (AID 2282965); details: HepG2 TCF/beta-catenin cis-reporter transcription, actives raise or lower the signal
Outline: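 Endogenous TCF/LEF activity read as reporter transcript level via RT-PCR and capillary electrophoresis fluorescence in transfected HepG2, 24 h exposure; gain or loss of signal fitted against DMSO controls.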

Chain of Paired box protein Pax-6 (Homo sapiens) (P26367 whole entry, looked up): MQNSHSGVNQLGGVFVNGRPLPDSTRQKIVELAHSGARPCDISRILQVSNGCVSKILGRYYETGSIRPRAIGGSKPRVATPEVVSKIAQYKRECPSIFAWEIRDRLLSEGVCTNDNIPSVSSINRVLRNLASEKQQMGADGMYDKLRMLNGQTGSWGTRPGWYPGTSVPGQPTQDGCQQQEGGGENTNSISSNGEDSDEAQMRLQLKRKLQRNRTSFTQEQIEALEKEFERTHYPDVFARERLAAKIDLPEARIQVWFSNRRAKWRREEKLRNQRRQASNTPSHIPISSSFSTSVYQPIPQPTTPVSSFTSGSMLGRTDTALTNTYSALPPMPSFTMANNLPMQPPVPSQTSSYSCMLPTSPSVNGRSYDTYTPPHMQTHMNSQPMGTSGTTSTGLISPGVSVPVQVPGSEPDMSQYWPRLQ

SMILES	outcome [1]	AC50 [2]	outcome [3]	outcome [4]	outcome [5]	outcome [6]	outcome [7]	outcome [8]	outcome [9]	outcome [10]	outcome [2]	AC50 [3]	AC50 [6]	AC50 [7]	AC50 [1]
CCCOc1nn(C(=O)NS(=O)(=O)c2ccccc2C(=O)OC)c(=O)n1C	inactive	50 µM (active)	inactive	inactive	inactive	inactive	inactive	inactive	inactive	inactive	–	–	–	–	–
O=c1ccc(=O)[nH][nH]1	inactive	26.7 µM (active)	–	–	inactive	inactive	inactive	inactive	inactive	inactive	–	–	–	–	–
S=C1NCCN1	inactive	–	–	inactive	inactive	inactive	inactive	inactive	inactive	inactive	inactive	–	–	–	–
CCOC(=O)CC(SP(=O)(OC)OC)C(=O)OCC (stereo unspecified)	inactive	34.8 µM (active)	–	–	inactive	inactive	inactive	inactive	inactive	inactive	–	39.7 µM (active)	–	–	–
CCOP(=S)(Oc1cnc(C(C)(C)C)nc1)OC(C)C (stereo unspecified)	inactive	1.84 µM (active)	inactive	–	inactive	–	–	inactive	inactive	inactive	–	–	28.1 µM (active)	23.2 µM (active)	–
COP(=O)(OC)C(O)C(Cl)(Cl)Cl (stereo unspecified)	inactive	16.1 µM (active)	–	–	inactive	inactive	inactive	inactive	inactive	inactive	–	41.5 µM (active)	–	–	–
CC(C)=CC1C(C(=O)OCN2C(=O)C3=C(CCCC3)C2=O)C1(C)C (stereo unspecified)	–	13.5 µM (active)	–	–	inactive	inactive	–	inactive	inactive	inactive	–	–	–	65.2 µM (active)	74 µM (active)
COc1cccc(C(=O)NN(C(=O)c2cc(C)cc(C)c2)C(C)(C)C)c1C	inactive	0.526 µM (active)	inactive	–	inactive	inactive	inactive	inactive	inactive	inactive	–	–	–	–	–
CCCCOC(=O)[C@@H](C)Oc1ccc(Oc2ccc(C#N)cc2F)cc1	inactive	64.7 µM (active)	inactive	–	inactive	inactive	inactive	inactive	inactive	inactive	–	–	–	–	–
CCCCN(CC)c1c([N+](=O)[O-])cc(C(F)(F)F)cc1[N+](=O)[O-]	inactive	7.62 µM (active)	inactive	–	inactive	inactive	inactive	inactive	inactive	inactive	–	–	–	–	–
CC(C)N(C(=O)SCC(Cl)=C(Cl)Cl)C(C)C	inactive	3.05 µM (active)	–	–	inactive	inactive	–	inactive	inactive	inactive	–	–	–	29.1 µM (active)	–
CCCSP(=O)(OCC)SCCC	inactive	15.2 µM (active)	–	–	inactive	inactive	inactive	inactive	inactive	inactive	–	–	–	–	–
O=C(O)c1cc(Oc2ccc(C(F)(F)F)cc2Cl)ccc1[N+](=O)[O-]	inactive	60 µM (active)	–	–	inactive	inactive	inactive	inactive	inactive	inactive	–	–	–	–	–
CSC1=N[C@@](C)(c2ccccc2)C(=O)N1Nc1ccccc1	inactive	7.44 µM (active)	–	–	inactive	inactive	inactive	inactive	inactive	inactive	–	19.2 µM (active)	–	–	–
Nc1nc(N)nc(NC2CC2)n1	inactive	–	–	–	inactive	inactive	inactive	inactive	inactive	inactive	inactive	–	–	–	–
CCC(=NOC/C=C/Cl)C1=C(O)CC(C2CCOCC2)CC1=O (stereo unspecified)	inactive	–	inactive	–	inactive	inactive	inactive	inactive	inactive	inactive	inactive	–	–	–	–
CNc1cnn(-c2cccc(C(F)(F)F)c2)c(=O)c1Cl	inactive	20.1 µM (active)	inactive	–	inactive	inactive	inactive	inactive	inactive	inactive	–	–	–	–	–
CSc1nnc(C(C)(C)C)c(=O)n1N	inactive	–	–	inactive	inactive	inactive	inactive	inactive	inactive	inactive	inactive	–	–	–	–
CCC(=O)Nc1ccc(Cl)c(Cl)c1	inactive	50 µM (active)	–	inactive	inactive	inactive	–	inactive	inactive	inactive	–	–	–	50 µM (active)	–

Reference: PubChem BioAssay (EPA / NIEHS)
